Laboratory results reported in PubChem BioAssay AID2061306 (National Center for Advancing Translational Sciences (NCATS), 2025).
Inconclusive results are not listed. The source made the active and inactive calls. Calls come from the whole dose curve; as a rule, active = well fitted inhibition curve with a large enough effect; inconclusive = small, poorly fitted or top-dose-only effect; inactive = flat fitted curve, though single readings scatter.

Test: Identification of antibody-drug conjugate (ADC) payloads which are substrates of ATP-binding cassette drug efflux transporters: ABCB1-HEK293-pcDNA cell line
Settings: HEK293 empty-vector (pcDNA) control viability, CellTiter-Glo, 48 h
Text: Antibody-drug conjugates (ADCs) feature an antibody recognizing a specific protein joined to a potent toxic payload. Numerous antibody-drug conjugates have received FDA approval; however, clinical resistance arises. Resistance mechanisms include decreased expression or mutation of the antibody target, impaired payload release, or increased expression of ATP-binding cassette (ABC) efflux transporters associated with multidrug resistance. We therefore sought to characterize the interaction of ABC multidrug transporters with ADC payloads. We performed a high-throughput screen with 27 common ADC payloads using cells lines expressing ABC transporters P-glycoprotein (P-gp, encoded by ABCB1) or ABCG2 (encoded by ABCG2). Confirmatory assays were also performed using cells transfected to express P-gp, ABCG2, or MRP1 (encoded by ABCC1). Several commonly used ADC payloads were substrates of P-gp, including calicheamicin gamma1, monomethyl auristatin E, DM1, and DM4. All the pyrrolobenzodiazepines tested - SJG136, SGD-1882, SG2057, and SG3199 - were substrates of P-gp, ABCG2, and MRP1. […] These findings highlight the risk of transporter-mediated resistance with certain ADC payloads and underscore the importance of selecting payloads that evade ABC transporter recognition in future ADC development.
HEK-293 cells were transfected with empty vector (pcDNA) or vector containing the human ABCB1 (MDR-19), ABCG2 (R-5), or ABCC1 gene (MRP1) and were maintained in EMEM with 2 mg/mL G418 added to maintain transporter expression. The HeLa derivative KB-3-1 and the P-gp overexpressing KB-8-5-11 subline were maintained in DMEM; KB-8-5-11 additionally received 100 ng/mL colchicine. H460 parental cells were obtained from the Division of Cancer Treatment and Diagnosis Tumor Repository, National Cancer Institute at Frederick, MD and were cultured in RPMI. The ABCG2 expressing subline H460 MX20 was generated by selecting H460 cells in 20 nM mitoxantrone. Media in all cases was supplemented with 10% FBS and 1% penicillin-streptomycin. We explored 27 common ADC payloads, in two orthogonal, paired cell line sets-a drug selected and transfected set for each transporter--to identify substrates of the ABC transporters P-gp and ABCG2. Compounds were sourced from Levena Biopharma (San Diego, CA), Selleck Chem (Houston, TX), ChemieTek (Indianapolis, IN), or Microsource Discovery Systems (Gaylordsville, CT). Screening was performed as previously described. Briefly, cells were plated at a density of 500 cells/well in 1536 well plates with compounds added using a 1536-head pin tool (Kalypsys, San Diego CA). Cells were incubated with cytotoxic drugs and processed with CellTiter Glo reagent (Promega, Madison, WI) to determine viability after 48 hours. P-gp substrates were identified by comparing compound activity between paired sets of low-expressing (sensitive) and over-expressing (resistant) cell lines.

Compound | Potency
COc1cc2cc(c1Cl)N(C)C(=O)C[C@H](O)[C@]1(C)O[C@H]1[C@H](C)C1C[C@@](O)(NC(=O)O1)[C@H](OC)/C=C/C=C(\C)C2 | 2980 nM (active)
CCN[C@H]1CO[C@@H](O[C@H]2[C@H](O[C@H]3C#C/C=C\C#C[C@]4(O)CC(=O)C(NC(=O)OC)=C3/C4=C\CSSSC)O[C@H](C)[C@@H](NO[C@H]3C[C@H](O)[C@H](SC(=O)c4c(C)c(I)c(O[C@@H]5O[C@@H](C)[C@H](O)[C@@H](OC)[C@H]5O)c(OC)c4OC)[C@@H](C)O3)[C@@H]2O)C[C@@H]1OC | 0.2 nM (active)
CN(C)CCOc1ccc2[nH]c(C(=O)N3C[C@@H](CCl)c4c3cc(O)c3ccccc43)cc2c1 | 0.4 nM (active)
CCN(C(C)=O)[C@H]1CO[C@@H](O[C@H]2[C@H](O[C@H]3C#C/C=C\C#C[C@]4(O)CC(=O)C(NC(=O)OC)=C3/C4=C\CSSSC)O[C@H](C)[C@@H](NO[C@H]3C[C@H](O)[C@H](SC(=O)c4c(C)c(I)c(O[C@@H]5O[C@@H](C)[C@H](O)[C@@H](OC)[C@H]5O)c(OC)c4OC)[C@@H](C)O3)[C@@H]2O)C[C@@H]1OC | 1.5 nM (active)
COc1cccc2c1C(=O)c1c(O)c3c(c(O)c1C2=O)C[C@@](O)(C(=O)CO)C[C@@H]3O[C@H]1C[C@H](N)[C@H](O)[C@H](C)O1 | 29.8 nM (active)
CCc1c2c(nc3ccc(O)cc13)-c1cc3c(c(=O)n1C2)COC(=O)[C@]3(O)CC | 4.7 nM (active)
COC(=O)c1cc2c3c(cc(O)c2[nH]1)N(C(=O)c1cc2cc(OC)c(OC)c(OC)c2[nH]1)CC3CCl (stereo not given) | 0.4 nM (active)
COc1cccc2c1C(=O)c1c(O)c3c(c(O)c1C2=O)C[C@@](O)(C(=O)CO)C[C@@H]3O[C@H]1C[C@H]2[C@H](O[C@@H]3[C@@H](OC)OCCN32)[C@H](C)O1 | 0.0334 nM (active)
COc1ccc(C2=CN3C(=O)c4cc(OC)c(OCCCOc5cc6c(cc5OC)C(=O)N5C=C(c7ccc(N)cc7)C[C@@H]5C=N6)cc4N=C[C@H]3C2)cc1 | 1.3 nM (active)
CC(C)(C)OC(=O)Nc1ccc2[nH]c(C(=O)N3C[C@@H](CCl)c4c3cc(O)c3ccccc43)cc2c1 | 8.4 nM (active)
